Screening data from PubChem.
This is a sample that favours compounds with a hit; in the whole collection about 4% have one here.
Mtb FBA inh: Mtb FBA enzyme inhibitors, primary screen, biochemical, fluorescence, strain H37Rv | Fructose-bisphosphate aldolase (Mycobacterium tuberculosis (strain ATCC 25618 / H37Rv)), … | purified M. tuberculosis FBA, fluorescence read-out | inhibition, % at 1 µM | 360,000 tested, 2.3% active | AID 588726, 2011; in the data active = inhibition above about 27%
GDH-TPI counter: GDH-TPI coupling enzyme inhibitors, primary screen, artefact control for M. tuberculosis FBA inhibitor project, biochemical, absorbance, full deck; inhibition, % at 4.8 µM; AID 588335, 2011; GDH-TPI coupled enzyme counterscreen, NADH absorbance; 360,000 tested, 1.2% active; in the data active = inhibition above about 30%
RecA intein inh: Mtb RecA intein splicing inhibitors, primary screen, biochemical, fluorescence, HTS; 290,000 tested, 0.75% active; inhibition, % (test concentration not listed); cell-free RecA intein splicing; in the data active = inhibition above about 30%; inconclusive = no clear call, values can overlap the other calls
UGM FP inh: M. tuberculosis UGM enzyme inhibitors, primary screen, biochemical, fluorescence polarization, single point | inhibition, % at 10 µM | 320,000 tested, 0.06% active | AID 504406, 2011 | UDP-galactopyranose mutase (Mycobacterium tuberculosis (strain ATCC 25618 / H37Rv)), … | purified UGM, fluorescence polarization probe displacement; in the data active = inhibition above about 10%, passing the limit was not always enough; inconclusive = no clear call, values can overlap the other calls
Target sequence (P9WIQ1 whole entry, looked up): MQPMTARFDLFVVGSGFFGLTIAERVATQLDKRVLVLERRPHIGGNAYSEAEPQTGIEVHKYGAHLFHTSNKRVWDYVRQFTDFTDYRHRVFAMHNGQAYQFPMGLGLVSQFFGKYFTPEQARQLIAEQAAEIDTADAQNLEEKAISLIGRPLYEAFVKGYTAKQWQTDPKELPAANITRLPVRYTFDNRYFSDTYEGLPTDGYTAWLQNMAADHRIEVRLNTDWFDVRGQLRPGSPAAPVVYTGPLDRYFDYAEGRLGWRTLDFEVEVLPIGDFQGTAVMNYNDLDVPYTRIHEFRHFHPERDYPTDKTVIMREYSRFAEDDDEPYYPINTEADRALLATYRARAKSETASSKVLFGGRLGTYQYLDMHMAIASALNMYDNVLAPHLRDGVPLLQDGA
Rv3671c protease: Rv3671c serine protease inhibitors, primary screen, biochemical, fluorescence polarization, M. tuberculosis H37Rv; P9WHR9; inhibition, % at 5.96 µM; 320,000 tested, 0.048% active; AID 2606, 2010; in the data active = inhibition above about 38%;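 note: extracellular domain of Rv3671c used as enzyme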
Mtb bLac sens: beta-lactam sensitization of Mtb H37Rv, H37Rv. M. tuberculosis H37Rv growth with meropenem, percent inhibition. inhibition, % at 25 µM. 330,000 tested, 0.27% active. AID 434955, 2010; call rule not given here;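 note: growth measured after seven days incubation then overnight dye step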
Each line names hits and unclear results; the compound was inactive in the other large screens.

CCCSc1nnc(CSc2nc(C)cc(C)n2)n1C	none
Cc1noc(/C=C/N(C)C)c1S(=O)(=O)N1CCCC(C(=O)Nc2ccccc2F)C1 (stereo not drawn)	GDH-TPI counter 47
C/C(=N\NC(=O)c1ccccc1)c1ccc2c(c1)OCO2	none
CN(C1=C(N2CCCCC2)C(=O)c2ccccc2C1=O)c1ccccc1	none
COc1ccc(-n2c(NC(=O)c3ccc(Br)o3)c(C#N)c3nc4ccccc4nc32)cc1	none (no result: Mtb FBA inh, GDH-TPI counter, UGM FP inh, Rv3671c protease, Mtb bLac sens)
COc1ccc(C)cc1-n1nnnc1SC/C(O)=C(\C#N)c1nc2ccccc2[nH]1	GDH-TPI counter 36.4 (no result: RecA intein inh)
O=C(NCc1ccccc1Cl)c1ccc(CSc2nc3ccncc3[nH]2)cc1	Mtb FBA inh 150
Cc1cccc(NC(=O)c2cnc3sccn3c2=O)c1	none
CCCNC(=O)C1(C)CCCN(Cc2ccc(C(F)(F)F)cc2)C1 (stereo not drawn)	none (no result: RecA intein inh, UGM FP inh, Rv3671c protease, Mtb bLac sens)
COc1ccc2nc(N(CCN(C)C)C(=O)/C=C/c3cccs3)sc2c1	GDH-TPI counter 32
COCCOC(=O)c1c(N)n(CCCN2CCOCC2)c2nc3ccccc3nc12	Mtb FBA inh 166.3
NS(=O)(=O)c1ccc(CCNC(=S)NC(=O)c2ccccc2Br)cc1	none (no result: RecA intein inh)
C[C@H]1CN([C@@H](C)CO)C(=O)Cc2cc(NC(=O)Cc3ccccc3)ccc2O[C@H]1CN(C)C(=O)Nc1cccc2ccccc12	none (no result: RecA intein inh)
O=c1c(C(c2ccccc2)c2c(O)sc3ccccc3c2=O)c(O)sc2ccccc12	RecA intein inh 29
Cc1ccc(S(=O)(=O)NCCCN2CCCC2)cc1	none
COc1ccc(/C=N/NC(=O)C(=O)N2CCCC2)cc1	none
CC(=O)Nc1ccc(NC(=O)CC2(CC(=O)N3CCOCC3)CCCC2)cc1	none (no result: RecA intein inh, UGM FP inh, Rv3671c protease, Mtb bLac sens)
Cc1c(Cc2ccccc2)c(=O)oc2c(C)c(OC(C)C(=O)NCC3CCC(C(=O)O)CC3)ccc12 (stereo not drawn)	none
Cc1nc2ccccn2c1C(=O)N/N=C/c1ccc2c(c1)OCO2	GDH-TPI counter 42
CC1(C)CC(=O)c2sc(NC(=O)CN3CCCCC3)nc2C1	GDH-TPI counter 34
O=C(Nc1ncc2c(n1)-c1ccccc1OC2)c1ccc(F)cc1	Mtb FBA inh active
CC(Sc1ncccn1)C(=O)Nc1ccc2c(c1)OCO2 (stereo not drawn)	none (no result: RecA intein inh)
S=C(Nc1ccc(Cl)cc1)N1CCN(C2CCCCC2)CC1	none
COc1cc(/C=N/NC(=O)/C(=C/c2ccccc2)CCO)ccc1O	GDH-TPI counter 39.3
C(=C\c1ccccc1)/C=N/Nc1nc(N2CCOCC2)nc(N2CCOCC2)n1	GDH-TPI counter 47
N#C/C(=C(\O)c1cc(Cl)sc1Cl)c1nc2ccccc2[nH]1	GDH-TPI counter 38.9
O=C(OCCN1C(=O)c2cccc3c(N4CCOCC4)ccc(c23)C1=O)c1ccccc1Cl	UGM FP inh 22
O=C(NN=Cc1c(F)c(F)c(F)c(F)c1F)c1ccc(NS(=O)(=O)c2cccs2)cc1	GDH-TPI counter 36 (no result: RecA intein inh)
O=C(Nc1ccc2c(c1)C(=O)N(c1ccccc1)C2=O)c1cccs1	none
CNc1cncc(-c2cccc(NS(C)(=O)=O)c2)n1	Mtb FBA inh 168 (no result: RecA intein inh, UGM FP inh, Rv3671c protease, Mtb bLac sens)
NC(=S)N/N=C/c1ccccc1OCc1cccc(Cl)c1	GDH-TPI counter 41
COc1cc(OC)c(-c2nc3ccccc3s2)cc1OC	Mtb FBA inh active
O=C(OCCN1C(=O)c2cccc3c(N4CCOCC4)ccc(c23)C1=O)c1ccc(Cl)cc1Cl	UGM FP inh 23
CN(/N=C/c1cc(Cl)cc(Cl)c1O)c1c(Cl)cccc1[N+](=O)[O-]	GDH-TPI counter 37
COc1cccc(/C=N/Nc2ncnc(Cl)c2N)c1O	GDH-TPI counter 32
NC(=N\N=Cc1ccco1)/C(N)=N/N=Cc1ccco1	GDH-TPI counter 58 (no result: RecA intein inh, UGM FP inh, Rv3671c protease, Mtb bLac sens)
Cc1cc(C)cc(Cn2c3ccc(NC(=O)NCc4ccc(F)cc4)cc3c(=O)n2C)c1	Mtb FBA inh 133 (no result: RecA intein inh, UGM FP inh, Rv3671c protease, Mtb bLac sens)
CCN1C(=O)N(CC)c2cccc3cccc1c23	none
COc1ccccc1C(=O)Nc1nnc(-c2ccco2)s1	GDH-TPI counter 33
O=C(NCC1CCCCC1)c1ccccc1[N+](=O)[O-]	none
COc1nc(Nc2ccccc2F)nc(OC)n1	none
CCOC(=O)C(Cc1cc(N)c(Oc2ccc(OC)cc2)c(N)c1)NC(C)=O (stereo not drawn)	none (no result: RecA intein inh, UGM FP inh, Rv3671c protease, Mtb bLac sens)
C/C(=N\NC(=O)c1ccccc1O)c1c(O)n(Cc2ccccc2)c(=O)[nH]c1=O	GDH-TPI counter 47
COc1ccc(/C=N\n2nnc3ccccc32)cc1	GDH-TPI counter 51
O=C(c1ccc(O)cc1)c1ccc(O)cc1O	GDH-TPI counter 35
O=C(NCCCN1CCOCC1)c1c(O)c2cc(Br)cc(Br)c2[nH]c1=O	none (no result: RecA intein inh)
C[C@H]1CN([C@@H](C)CO)C(=O)CCCn2cc(nn2)CO[C@@H]1CN(C)S(C)(=O)=O	none (no result: RecA intein inh, UGM FP inh, Rv3671c protease, Mtb bLac sens)
CCN(CC)c1ccc(/C=N/n2c(C)cc(C)cc2=O)cc1	GDH-TPI counter 33
C[C@H]1CN=C(Nc2ccccc2)N1CC1CCCCCC1	none
O=C(OCCN1C(=O)c2cccc3c(N4CCOCC4)ccc(c23)C1=O)c1cccc(Cl)c1	UGM FP inh 25 (no result: Mtb FBA inh, GDH-TPI counter)
COc1cccc(N=c2oc3cc(O)ccc3cc2C(=O)NCC2CCCO2)c1 (stereo not drawn)	Mtb FBA inh active (no result: RecA intein inh)
O=C(Cc1ccccc1)c1ccc(O)cc1O	GDH-TPI counter 38 (no result: RecA intein inh, UGM FP inh, Rv3671c protease, Mtb bLac sens)
CCOc1ccc(C(=O)NC(=S)Nc2cccnc2)cc1	UGM FP inh 12
Cn1c(=O)ccc2ccccc21	none (no result: RecA intein inh, UGM FP inh, Rv3671c protease, Mtb bLac sens)
Cn1ncc2c(=O)[nH]nnc21	none (no result: RecA intein inh, UGM FP inh, Rv3671c protease, Mtb bLac sens)
COC(=O)Cc1c(C)[nH]n(-c2cc(Cl)cc(Cl)c2)c1=O	RecA intein inh 40
COc1ccccc1CNC(=O)c1cnc2sccn2c1=O	GDH-TPI counter 36.5
Cc1nc(-c2ccccc2)ccc1C(=O)O	none
COC(=O)c1sccc1-c1ccc(/C=N/OC(=O)c2ccccc2)o1	GDH-TPI counter 31
COc1ccc(-c2c(-c3cc(OC)cc(OC)c3)n(C)c3ccc(-c4ccc(OC)c(F)c4)cc23)cc1	none (no result: RecA intein inh)
CC(C)=CCN1CCN(Cc2cccc3nccnc23)CC1CCO (stereo not drawn)	GDH-TPI counter 31
COc1cc(NC(C)CCCN)c2nc(C)ccc2c1Oc1ccc(F)cc1 (stereo not drawn)	none (no result: RecA intein inh, UGM FP inh, Rv3671c protease, Mtb bLac sens)
